Where a name gives a salt, the structure may show the parent alone.
Each compound was assayed on Klebsiella aerogenes DSM 30053 (assay: fold change of Histamine concentration vs plate DMSO controls (fold change (ratio)); higher = more amine produced, active = hit call of the paper (significant change in both replicates, either direction)). Conditions: incubation time: 27 h, anaerobic, 37 °C;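 for the amine columns active = adjusted P below 0.05 in both replicates with a change the same way and a mean fold change under 0.8 or over 1.25; inactive = the rest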.
Summary of the method: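 Each value is the fold change relative to DMSO-only wells on the same plate. Four gut bacterial strains were grown anaerobically in mGAM at 37 °C for 27 h in 80 µL wells, starting at OD 0.1 before a 1:1 dilution, with compounds at 20 µM final (sweeteners 50 µM). Whole cultures were extracted with cold acetonitrile/methanol containing 0.1% formic acid, centrifuged, and amines were quantified by LC–triple-quadrupole MS (dynamic MRM) against external calibration curves with within-batch drift correction. Values are means of 2 biological replicates.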

Compound	fold change of Histamine concentration
COc1ccc(CC(C)NCC(O)c2ccc(O)c(NC=O)c2)cc1 (centres undefined) [Formoterol fumarate] (20 µM)	0.864 (inactive)
CCN(CC)CCc1nc(-c2ccccc2)no1 [Oxolamine citrate salt] (20 µM)	1.04 (inactive)
O=C(O)c1cc(-c2ccc(F)cc2F)ccc1O [Diflunisal] (20 µM)	1.02 (inactive)
NC(=O)NC1NC(=O)NC1=O (centres undefined) [Allantoin] (20 µM)	1.02 (inactive)
CN1CCCN=C1/C=C/c1cccs1 [Pyrantel tartrate] (20 µM)	0.952 (inactive)
CCN1CCN(c2cc3c(cc2F)c(=O)c(C(=O)O)cn3C2CC2)CC1 [Enrofloxacin] (20 µM)	0.0794 (active)
CCCNC(C)C(=O)Nc1c(C)csc1C(=O)OC (centres undefined) [Articaine hydrochloride] (20 µM)	0.917 (inactive)
CCN(CC)CC(=O)Nc1c(C)cccc1C [Lidocaine hydrochloride] (20 µM)	1.08 (inactive)
CCn1cc(C(=O)O)c(=O)c2cc(F)c(N3CCNC(C)C3)c(F)c21 (centres undefined) [Lomefloxacin hydrochloride] (20 µM)	0.0674 (active)
C[C@]12CCC(=O)C=C1CC[C@@H]1[C@@H]2C(=O)C[C@@]2(C)[C@H]1CC[C@]2(O)C(=O)CO [Cortisone] (20 µM)	0.991 (inactive)
CCN(CC)CCNC(=O)c1cc(Cl)c(N)cc1OC [Metoclopramide monohydrochloride] (20 µM)	1.03 (inactive)
C[C@@H](CN1CC(=O)NC(=O)C1)N1CC(=O)NC(=O)C1 [Dexrazoxane hydrochloride] (20 µM)	1.01 (inactive)
CCOc1ccc(NC(C)=O)cc1 [Phenacetin] (20 µM)	1.03 (inactive)
CC(C)C(=O)Nc1ccc([N+](=O)[O-])c(C(F)(F)F)c1 [Flutamide] (20 µM)	1.02 (inactive)
Cc1ccc2c([nH]c(=O)c3c(=O)cc(C(=O)OCCC(C)C)oc32)c1C [Repirinast] (20 µM)	1.03 (inactive)
CCCCc1oc2ccccc2c1C(=O)c1cc(I)c(OCCN(CC)CC)c(I)c1 [Amiodarone hydrochloride] (20 µM)	1.06 (inactive)
NCc1ccc(S(N)(=O)=O)cc1 [Mafenide hydrochloride] (20 µM)	1.08 (inactive)
CC[C@@H](CO)NCCN[C@@H](CC)CO [Ethambutol dihydrochloride] (20 µM)	0.958 (inactive)
Nc1c2ccccc2nc2ccccc12 [Aminacrine] (20 µM)	1.07 (inactive)
CC(C(=O)O)c1cccc(C(=O)c2ccccc2)c1 (centres undefined) [Ketoprofen] (20 µM)	1.03 (inactive)

Compound	fold change of Histamine concentration
CCOC(=O)[C@H](CCc1ccccc1)N[C@H]1CS[C@H](c2cccs2)CN(CC(=O)O)C1=O [Temocapril hydrochloride] (20 µM)	0.959 (inactive)
CC(COc1ccccc1)N(CCCl)Cc1ccccc1 (centres undefined) [Phenoxybenzamine hydrochloride] (20 µM)	1.02 (inactive)
CC1(C)OC(=O)NC1=O [Dimethadione] (20 µM)	0.952 (inactive)
c1cnc(N2CCN(Cc3ccc4c(c3)OCO4)CC2)nc1 [Piribedil] (20 µM)	0.934 (inactive)
O=c1[nH]c(=O)n(C2CCCO2)cc1F (centres undefined) [Tegafur] (20 µM)	0.969 (inactive)
Nc1ccc(S(=O)(=O)Nc2ncccn2)cc1 [Sulfadiazine] (20 µM)	0.966 (inactive)
Cc1onc(-c2c(Cl)cccc2Cl)c1C(=O)N[C@@H]1C(=O)N2[C@@H]1SC(C)(C)[C@@H]2C(=O)O [Dicloxacillin sodium salt hydrate] (20 µM)	1.01 (inactive)
CN(C)CCC=C1c2ccccc2C=Cc2ccccc21 [Cyclobenzaprine hydrochloride] (20 µM)	1.06 (inactive)
C#C[C@]1(O)CC[C@H]2[C@@H]3CCc4cc(O)ccc4[C@H]3CC[C@@]21C [Ethinylestradiol] (20 µM)	1.01 (inactive)
CN1CC(O)c2cc(N=NC(N)=O)c(O)cc21 (centres undefined) [Carbazochrome] (20 µM)	1.07 (inactive)
C[C@@H](O[C@H]1OCCN(Cc2n[nH]c(=O)[nH]2)[C@H]1c1ccc(F)cc1)c1cc(C(F)(F)F)cc(C(F)(F)F)c1 [Aprepitant] (20 µM)	1.02 (inactive)
CCOC(=O)c1c(N)sc2c1CCN(Cc1ccccc1)C2 [Tinoridine hydrochloride] (20 µM)	1.03 (inactive)
C/C(=C1\CCOC(=O)S1)N(C=O)Cc1cnc(C)nc1N [Cycotiamine] (20 µM)	1.01 (inactive)
CCN1CCN(C(=O)N[C@@H](C(=O)N[C@@H]2C(=O)N3[C@@H]2SC(C)(C)[C@@H]3C(=O)O)c2ccccc2)C(=O)C1=O [Piperacillin sodium salt] (20 µM)	0.706 (inactive)
CN1CCN2c3ccccc3Cc3ccccc3C2C1 (centres undefined) [Mianserine hydrochloride] (20 µM)	0.916 (inactive)
O=C(Oc1cccc2cccnc12)c1ccccc1 [Benzoxiquine] (20 µM)	0.957 (inactive)
Cc1cc(=O)n(-c2ccccc2)n1C [Antipyrine] (20 µM)	0.98 (inactive)
O=C1c2cccc(O)c2C(=O)c2c(O)cccc21 [Danthron] (20 µM)	0.93 (inactive)
Cc1c(Nc2ncccc2C(=O)O)cccc1C(F)(F)F [Flunixin meglumine] (20 µM)	0.909 (inactive)
